According to PubChem BioAssay (NCATS):
Inconclusive results are not listed. A call without a number means that no potency is given here. Activity calls are given as the source filed them. Calls come from the whole dose curve; as a rule, active = well fitted inhibition curve with a large enough effect; inconclusive = small, poorly fitted or top-dose-only effect; inactive = flat fitted curve, though single readings scatter.

What follows are compounds tested on MKL-1 (assay: qHTS assay to identify novel small-molecules to repurpose for Merkel cell carcinoma treatment (AID 1296009; note: nearly all actives have a fitted effect of over 60% in size)). Details: MCC and control cell lines, CellTiter-Glo viability, 72 h; series mostly up to 46 µM.
Method in brief: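 Dose-response viability screen; 72 hr exposure at 37 degree celsius; CellTiter-Glo added, 10 min room temperature, luminescence read; RLUs scaled between no-cell and DMSO wells.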
Potency is the fitted concentration of half-maximal effect.

**Q.** How did the Potency turn out when `Cc1c(C(=O)c2cccc3ccccc23)c2cccc3c2n1[C@H](CN1CCOCC1)CO3` was run?
**A.** 23.5 µM (active)

**Q.** For `CC(=O)Nc1ccc(OC[C@](C)(O)C(=O)Nc2ccc([N+](=O)[O-])c(C(F)(F)F)c2)cc1`, which Potency is on record?
**A.** inactive

**Q.** For `CCCCCCCCCC(CC)c1ccc(S(=O)(=O)O)cc1` (stereo not drawn), which Potency is on record?
**A.** inactive

**Q.** `Nc1ccc(Sc2ccc(N)cc2)cc1` was tested. Which Potency did it give?
**A.** inactive

**Q.** How did the Potency turn out when `CC(O)CN1CCN(CC(=O)[O-])CCN(CC(=O)[O-])CCN(CC(=O)[O-])CC1.[Gd+3]` (stereo not drawn) was run?
**A.** inactive

**Q.** With `CN1CCN(c2ccc([N+](=O)[O-])c3no[n+]([O-])c23)CC1` as the compound, how does the Potency read?
**A.** inactive

**Q.** For `O=C(O)COc1nc(Cl)c(Cl)cc1Cl`, which Potency is on record?
**A.** inactive

**Q.** Which Potency does the source give for `CS(=O)(=O)c1ccc(C(=O)C2C(=O)CCCC2=O)c([N+](=O)[O-])c1` here?
**A.** inactive

**Q.** How did the Potency turn out when `CCOP(=O)(NC(C)C)Oc1ccc(SC)c(C)c1` (stereo not drawn) was run?
**A.** inactive

**Q.** For `COC1=C[C@@H]2[C@@H]3Cc4ccc(OC)c(O)c4[C@]2(CCN3C)CC1=O`, which Potency is on record?
**A.** inactive

**Q.** `O=C1C=CC[C@@H]2[C@H]3CCCN4CCC[C@@H](CN12)[C@@H]34` was tested. Which Potency did it give?
**A.** inactive

**Q.** `CC(O)=C(C#N)C(=O)Nc1cc(Br)ccc1Br` was tested. Which Potency did it give?
**A.** inactive

**Q.** `O=C(NCC1CCOCC1)c1cnc(Nc2ccc(Cl)cc2Cl)nc1C(F)(F)F` was tested. Which Potency did it give?
**A.** inactive

**Q.** Which Potency does the source give for `CC(C)(O)C=CC(=O)[C@](C)(O)[C@H]1[C@H](O)C[C@]2(C)[C@@H]3CC=C4[C@@H](C=C(O)C(=O)C4(C)C)[C@]3(C)C(=O)C[C@@]12C` here?
**A.** 0.0662 µM (active)

**Q.** Which Potency does the source give for `C=C1C[C@H]2[C@H]3CCC(=O)[C@@]3(C)CC[C@@H]2[C@@]2(C)C=CC(=O)C=C12` here?
**A.** inactive

**Q.** Which Potency does the source give for `C[C@@H]1[C@H](O)[C@@H](C)C=CC=CCCC=CC=CC=CC=C[C@H](O[C@H]2O[C@@H](C)[C@H](O)[C@@H](N)[C@@H]2O)CC2O[C@](O)(C[C@@H](O)[C@H](O)CC[C@@H](O)C[C@@H](O)C[C@@H](O)CC(=O)O[C@H]1C)C[C@H](O)[C@H]2C(=O)O` here?
**A.** inactive

**Q.** Which Potency does the source give for `COc1ccc(CC2NCCc3cc(OC)c(OC)cc32)cc1OC` (stereo not drawn) here?
**A.** inactive

**Q.** Which Potency does the source give for `C[C@H]1CCCC=CC2C[C@H](O)C[C@@H]2[C@H](O)C=CC(=O)O1` (stereo partly drawn) here?
**A.** inactive

**Q.** How did the Potency turn out when `OCCCBr` was run?
**A.** inactive

**Q.** Which Potency does the source give for `CCN(CC)C(=O)c1ccc(C2=CC3(CCNCC3)Oc3cccc(O)c32)cc1` here?
**A.** inactive

**Q.** For `CC[C@H]1C=CC=CC[C@@H](C)[C@H](O)[C@@](C)(O)C(=O)[C@@H](C)[C@H](O)[C@@H](C)C(=O)[C@@H](C)[C@H](O)[C@@H](C)C=CC(=O)O[C@@H]2[C@@H](C)[C@H](CC1)O[C@]1(CC[C@H](C)[C@H](C[C@@H](C)O)O1)[C@H]2C`, which Potency is on record?
**A.** 0.296 µM (active)

**Q.** For `COc1ccc2c(c1)CN(C)CC2c1ccc(Cl)c(Cl)c1` (stereo not drawn), which Potency is on record?
**A.** inactive

**Q.** How did the Potency turn out when `c1cc2c(cc1[C@H]1OC[C@H]3[C@H]1CO[C@H]3c1ccc3c(c1)OCO3)OCO2` was run?
**A.** inactive

**Q.** `O=[N+]([O-])c1ccc([As](=O)(O)O)cc1` was tested. Which Potency did it give?
**A.** inactive

**Q.** `COCCOCCO` was tested. Which Potency did it give?
**A.** inactive

**Q.** How did the Potency turn out when `CC(N[C@H]1C[C@H]1c1ccccc1)c1ccc2c(c1)OCCO2` (stereo partly drawn) was run?
**A.** inactive

**Q.** Which Potency does the source give for `CC(=O)OCC1=C(C(=O)O)N2C(=O)[C@@H](N)[C@@H]2SC1` here?
**A.** inactive

**Q.** How did the Potency turn out when `COc1ccc2c(c[n+](C)c3c4cc5c(cc4ccc23)OCO5)c1OC` was run?
**A.** 2.35 µM (active)

**Q.** With `Cc1nc(-c2ccc(-c3ccc(C(=O)N4CCc5cc6c(cc54)C4(CCN(C)CC4)CO6)cc3)c(C)c2)no1` as the compound, how does the Potency read?
**A.** inactive

**Q.** With `Cc1c(C(=O)Nc2cccc(C(F)(F)F)c2)cc(-c2ccccc2)n1CCCN1CCOCC1` as the compound, how does the Potency read?
**A.** inactive

**Q.** How did the Potency turn out when `O=C1CCC[C@@H]2[C@H]3CCCN4CCC[C@@H](CN12)[C@@H]34` was run?
**A.** inactive

**Q.** How did the Potency turn out when `O=C1C(I)=CC(=C(c2cc(I)c(O)c(I)c2)c2ccccc2C(=O)O)C=C1I` was run?
**A.** inactive

**Q.** With `CC(C)(C)NC[C@H](O)c1ccc(O)cc1Cl` as the compound, how does the Potency read?
**A.** inactive
